The values that follow come from PubChem BioAssay (NCATS).

In experiment [1] the target is ATP-dependent 6-phosphofructokinase (Trypanosoma brucei brucei) (UniProt O15648). The experiment is described as follows: qHTS Assay to Find Inhibitors of T. brucei phosphofructokinase: hit validation (AID 492961).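 Also: luminescence reports ADP formed as PFK phosphorylates fructose-6-phosphate with ATP; % is scaled to controls: 0 for no effect and ±100 for the full control effect.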 Summed up: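 ADP-Glo luminescence read-out of ADP formed by 1.25 nM PFK from 0.1 mM ATP and 0.5 mM F6P (TEA pH 8.0, 45 min, RT). Compounds titrated; activity normalized to no-enzyme and full-enzyme controls.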
Sequence of ATP-dependent 6-phosphofructokinase (Trypanosoma brucei brucei) (O15648 whole entry, looked up): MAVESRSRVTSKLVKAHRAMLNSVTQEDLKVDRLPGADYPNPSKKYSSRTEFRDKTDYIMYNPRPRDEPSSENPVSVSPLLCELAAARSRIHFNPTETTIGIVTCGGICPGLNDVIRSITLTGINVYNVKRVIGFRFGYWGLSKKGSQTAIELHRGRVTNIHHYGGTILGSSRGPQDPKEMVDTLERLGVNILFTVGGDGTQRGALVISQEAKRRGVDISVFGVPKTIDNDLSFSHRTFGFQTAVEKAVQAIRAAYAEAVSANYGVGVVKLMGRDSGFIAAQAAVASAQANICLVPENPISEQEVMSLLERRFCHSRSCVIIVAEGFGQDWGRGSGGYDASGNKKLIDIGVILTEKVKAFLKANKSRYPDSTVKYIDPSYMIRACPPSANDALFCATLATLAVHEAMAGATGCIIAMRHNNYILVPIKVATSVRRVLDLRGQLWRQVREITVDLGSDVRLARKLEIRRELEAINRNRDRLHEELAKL
On the technique in general: In qHTS, concentration-response curves come from the screen itself.

In experiment [2] the target is Ubiquitin carboxyl-terminal hydrolase 1 (Homo sapiens) (UniProt O94782). The experiment is described as follows: Inhibitors of USP1/UAF1: Pilot qHTS (AID 504865).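 Also: rhodamine fluorescence freed from ubiquitin-rhodamine substrate followed over time; top concentration of the series differs between compounds; % is scaled to controls: 0 for no effect and ±100 for the full control effect; nearly all actives have a fitted effect of over 35% in size.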 Summed up: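 USP1/UAF1 complex (1nM) preincubated with compound 15 min at room temperature, then Ub-Rho substrate (150nM final) added. Fluorescence read kinetically at 480/540 nm, 6 reads every 60 seconds. Buffer: 50mM HEPES pH 7.8, 0.5mM EDTA, 0.1 mg/ml BSA, 1mM TCEP, 0.01% Tween-20.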
Sequence of Ubiquitin carboxyl-terminal hydrolase 1 (Homo sapiens) (O94782 whole entry, looked up): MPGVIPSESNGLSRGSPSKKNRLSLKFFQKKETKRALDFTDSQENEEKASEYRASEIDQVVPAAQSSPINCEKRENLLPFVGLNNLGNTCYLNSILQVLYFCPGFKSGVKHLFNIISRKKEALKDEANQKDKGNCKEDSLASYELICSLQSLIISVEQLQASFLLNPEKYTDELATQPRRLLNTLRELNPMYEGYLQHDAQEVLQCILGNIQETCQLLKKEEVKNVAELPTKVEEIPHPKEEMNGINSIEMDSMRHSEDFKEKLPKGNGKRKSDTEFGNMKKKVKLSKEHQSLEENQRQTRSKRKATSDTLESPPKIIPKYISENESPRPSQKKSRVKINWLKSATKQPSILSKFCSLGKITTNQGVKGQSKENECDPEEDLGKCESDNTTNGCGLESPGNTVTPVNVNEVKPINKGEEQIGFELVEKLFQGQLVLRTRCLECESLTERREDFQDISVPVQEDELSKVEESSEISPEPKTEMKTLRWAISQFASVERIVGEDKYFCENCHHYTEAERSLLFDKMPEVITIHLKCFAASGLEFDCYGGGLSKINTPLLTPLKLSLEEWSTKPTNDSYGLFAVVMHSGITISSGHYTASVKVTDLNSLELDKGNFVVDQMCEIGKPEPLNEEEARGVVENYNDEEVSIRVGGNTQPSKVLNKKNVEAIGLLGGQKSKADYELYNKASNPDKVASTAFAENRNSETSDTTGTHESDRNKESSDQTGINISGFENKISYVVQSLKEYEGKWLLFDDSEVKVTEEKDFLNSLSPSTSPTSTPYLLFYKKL

Experiment [3] addresses Luciferin 4-monooxygenase (Photinus pyralis) (UniProt P08659). Kind of experiment: Biochemical firefly luciferase enzyme assay for NPC (AID 624030).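 Also: purified P. pyralis luciferase at 10 nM with luciferin and ATP substrate; 0% = DMSO and -100% = full luciferase inhibition by PTC124 control; nearly all actives have a fitted effect of over 70% in size.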 Summed up:
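Direct inhibition of firefly luciferase enzyme (10 nM final, 50 mM Tris Acetate) assessed by luminescence within 5 minutes. Percent activity scaled between DMSO and PTC124 positive control, with concentration-effect curves classified by fit quality and response.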

Another experiment has as its system ATS189. The experiment is described as follows: qHTS profiling for inhibitors of Plasmodium falciparum proliferation (AID 504749). Also: nearly all actives have a fitted effect of over 60% in size. Also: potency is read from the fitted curve at half-maximal effect.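 As to activity, negative = inhibition: 0% = DMSO vehicle and full inhibition = artemisinin control.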 To be noted: P. falciparum in erythrocytes, SYBR Green DNA, 72 h; series mostly up to 28.7 µM. The essentials: (§1)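 Infected RBCs, 0.3% parasitemia/2.5% Hct final; cpd 72 h, 37 C, 5% CO2; lysis buffer with saponin/triton/SYBR Green I, o/n RT dark; FI 485/535; norm. to artemisinin (0.29 uM) and DMSO.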

Another experiment deals with C2A. The description is as above. To be noted: P. falciparum in erythrocytes, SYBR Green DNA, 72 h; series mostly up to 28.7 µM. The essentials: as §1
A further experiment has as its system CP191. The experiment is described as above. To be noted: P. falciparum in erythrocytes, SYBR Green DNA, 72 h; series mostly up to 28.7 µM. Summed up: as §1
For a further experiment, the system named is CP215. The experiment is described as above. To be noted: P. falciparum in erythrocytes, SYBR Green DNA, 72 h; series mostly up to 28.7 µM. Summed up: as §1
The test system of the next experiment is CP237. The description is as above. As to conditions: P. falciparum in erythrocytes, SYBR Green DNA, 72 h; series mostly up to 28.7 µM. Summed up: as §1
For a further experiment, the system named is CP238. The experiment is described as above. As to conditions: P. falciparum in erythrocytes, SYBR Green DNA, 72 h; series mostly up to 28.7 µM. The essentials:
as §1

For a further experiment, the system named is CP268. The experiment is described as above. As to conditions: P. falciparum in erythrocytes, SYBR Green DNA, 72 h; series mostly up to 28.7 µM. The essentials: as §1
The test system of another experiment is CP325. The description is as above. To be noted: P. falciparum in erythrocytes, SYBR Green DNA, 72 h; series mostly up to 28.7 µM. Summed up:
as §1

Another experiment relates to JCK. The experiment is described as above. To be noted: P. falciparum in erythrocytes, SYBR Green DNA, 72 h; series mostly up to 28.7 µM. Summed up: as §1
Experiment in experiment [4]: as above
To be noted: P. falciparum in erythrocytes, SYBR Green DNA, 72 h, at 28.7 µM (top of the series). Summed up:
as §1

A further experiment deals with CP192. The experiment is described as above. To be noted: P. falciparum in erythrocytes, SYBR Green DNA, 72 h; series mostly up to 28.7 µM. Summed up: as §1
Another experiment relates to CP201. The experiment is described as above. As to conditions: P. falciparum in erythrocytes, SYBR Green DNA, 72 h; series mostly up to 28.7 µM. Summed up: as §1
Another experiment deals with CP269. The description is as above. As to conditions: P. falciparum in erythrocytes, SYBR Green DNA, 72 h; series mostly up to 28.7 µM. The essentials:
as §1

In another experiment the test system is CP286. The description is as above. To be noted: P. falciparum in erythrocytes, SYBR Green DNA, 72 h; series mostly up to 28.7 µM. Summed up:
as §1

The subject of the next experiment is CP329. The experiment is described as above. To be noted: P. falciparum in erythrocytes, SYBR Green DNA, 72 h; series mostly up to 28.7 µM. Summed up: as §1
For another experiment, the system named is FAB9. The description is as above. As to conditions: P. falciparum in erythrocytes, SYBR Green DNA, 72 h; series mostly up to 28.7 µM. Summed up:
as §1

The test system of the next experiment is PC49. Described as above. To be noted: P. falciparum in erythrocytes, SYBR Green DNA, 72 h; series mostly up to 28.7 µM. Summed up: as §1

Results filed as inconclusive are left out. Unmarked numbers belong to inactive results. Calls of active or inactive are those of the source. Calls follow the shape of the dose curve; as a rule, active = well fitted curve in the direction sought with a large enough effect; inconclusive = small, poorly fitted or top-dose-only effect, or another doubt; inactive = no such curve, though single readings can be large; an effect the other way counts as inactive or inconclusive.

Sequence of Luciferin 4-monooxygenase (Photinus pyralis) (P08659 whole entry, looked up): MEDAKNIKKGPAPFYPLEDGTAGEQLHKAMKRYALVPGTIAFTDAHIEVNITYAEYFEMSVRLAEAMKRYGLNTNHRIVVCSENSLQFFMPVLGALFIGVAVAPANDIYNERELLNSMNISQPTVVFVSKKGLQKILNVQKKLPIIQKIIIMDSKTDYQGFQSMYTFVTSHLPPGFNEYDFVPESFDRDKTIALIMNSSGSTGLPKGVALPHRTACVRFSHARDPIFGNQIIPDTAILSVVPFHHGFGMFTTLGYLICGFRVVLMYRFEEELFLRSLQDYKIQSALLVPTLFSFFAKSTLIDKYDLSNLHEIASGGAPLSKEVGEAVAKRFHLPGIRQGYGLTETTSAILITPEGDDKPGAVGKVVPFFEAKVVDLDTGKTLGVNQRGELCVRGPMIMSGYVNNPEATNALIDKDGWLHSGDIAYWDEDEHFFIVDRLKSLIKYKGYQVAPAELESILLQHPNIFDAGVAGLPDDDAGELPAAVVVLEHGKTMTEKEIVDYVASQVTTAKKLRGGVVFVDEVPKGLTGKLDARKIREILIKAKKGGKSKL

As for `C#CC1(O)C=CC2C3CCC4=CC(=O)CCC4C3CCC21CC` (centres undefined), in [1], the outcome was inactive. Besides, the Potency result (in experiment [2]; in experiment [3]; with ATS189; in the experiment on C2A; with CP238; in the experiment with JCK) was “inactive” in each case. The Potency was 5.01 µM (active) with CP191; 9.53 µM (active) with CP215; 3.55 µM (active) with CP237; 7.57 µM (active) with CP268; 12 µM (active) in the experiment with CP325.

Turning to `C[C@@H](N)[C@@H](O)c1ccc(O)c(O)c1`, the Potency result (in experiment [2]; in [3]; in the experiment on ATS189; in the experiment on C2A; in the experiment on CP191; with CP192) was “inactive” throughout. In addition, the Potency entry with CP201, with CP215, with CP237, in the experiment with CP238, with CP268 and in the experiment with CP269 was “inactive” throughout. Further, the Potency entry in the experiment on CP286, in the experiment on CP325, in the experiment with CP329, in the experiment with FAB9, with JCK and in the experiment on PC49 was “inactive” each time. The values for the activity, negative = inhibition in experiment [4] (parasite line A) and in [4] (parasite line B) were -5.35% and 7.25%, respectively.

Take `C[C@]12CC[C@H]3[C@@H](CC[C@@]45O[C@@H]4C(=O)C(C#N)C[C@]35C)[C@@H]1CC[C@@H]2O` (some centres undefined): the outcome in experiment [1] was inactive. Further, the Potency result (in experiment [3]; with CP192; with CP201; with CP215; with CP237; in the experiment on CP238) was “inactive” in each case. The Potency entry in the experiment with CP268, in the experiment on CP269, with CP286, in the experiment on CP325, in the experiment with CP329 and in the experiment with FAB9 was “inactive” in each case. The Potency result in the experiment with JCK and in the experiment on PC49 was “inactive” in each case.

In the case of `CC1CC[C@@]2(NC1)OC1CC3C4CC[C@@H]5CC(O)CC[C@@]5(C)C4CC[C@]3(C)C1C2C` (some centres undefined), the call in experiment [1] was inactive. Besides, the Potency result (in experiment [3]; in the experiment with ATS189; with C2A; with CP191; in the experiment on CP192; in the experiment with CP201) was “inactive” throughout. In addition, the Potency entry in the experiment with CP215, with CP237, with CP238, in the experiment with CP268, in the experiment with CP269 and in the experiment with CP286 was “inactive” throughout. Also, the Potency entry in the experiment with CP325, in the experiment with CP329, with FAB9, with JCK and in the experiment on PC49 was “inactive” in each case.

For the compound `O=C1CC2OCC=C3CN4CC[C@]56c7ccccc7N1C5C2[C@H]3C[C@H]46` (some centres undefined), in [1], the compound was classed as inactive. For the same compound, the Potency entry (in experiment [2]; in the experiment on CP191; in the experiment on FAB9; in the experiment with PC49) was “inactive” in each case. Further, in experiment [4] (parasite line B), the activity, negative = inhibition was -18.7%. In addition, the figures for the Potency in the experiment with CP237, with CP238 and in the experiment on CP325 were 5.01 µM (active), 10 µM (active) and 13.5 µM (active), respectively.

In the case of `CC(Cc1ccccc1)N(C)C` (centres undefined), in experiment [1], the outcome was inactive. Further, the Potency entry (in experiment [2]; in [3]; with ATS189; in the experiment with C2A; in the experiment on CP191; in the experiment with CP192) was “inactive” throughout. Further, the Potency entry with CP201, in the experiment with CP215, with CP237, in the experiment with CP238, in the experiment on CP269 and with CP286 was “inactive” throughout. Further, the Potency entry in the experiment with CP325, in the experiment with CP329, in the experiment with FAB9, in the experiment with JCK and in the experiment on PC49 was “inactive” each time. Moreover, the activity, negative = inhibition was 9.11% in experiment [4] (parasite line A) and 11.3% in [4] (parasite line B).
